Bioassay records as filed in PubChem.
Rows were chosen to be rich in hits. Some 1.7% of all compounds tested hit in one or more screens of this group.
ugtP null kill: kills S. aureus RN4220 lacking UgtP; S. aureus RN4220 ugtP deletion, OD600 growth, 16 h; growth inhibition, % (concentration not given with the values); 0.54% of 330,000 active; in the data active = growth inhibition above about 68%
Mtb hypoxia rep: inhibitors of hypoxia-regulated fluorescent reporter in Mycobacterium tuberculosis; M. tuberculosis hypoxia-regulated fluorescent reporter, fluorescence; fluorescence inhibition, % (test concentration not listed); 0.1% of 300,000 active; in the data active = fluorescence inhibition mostly above about 23%, no sharp cut-off; inactive = mostly below about 17%
PfHsp40 yeast: restores yeast growth despite PfHsp40 toxicity. S. cerevisiae expressing PfHsp40, growth rescue, ATP luminescence. growth rescue, % at 12.5 µM. 0.68% of 340,000 active. AID 504582; in the data active = growth rescue above about 28%, passing the limit was not always enough;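 also: yeast W303a lacking pdr1 and pdr3 grown in galactose medium; growth measured after three days at 30 °C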
CCHF vOTU inh-1: CCHFV vOTU protease inhibition; AID 651958; inhibition, % at 11.5 µM; Pep-AMC fluorescence; 0.55% of 370,000 active
Sa RN4220 lethal: S. aureus RN4220 growth inhibition. OD600, 16 h. inhibition, % (no concentration beside the values). 0.33% of 330,000 active. AID 1259311; in the data active = inhibition above about 85%
Vc quorum ag: induces V. cholerae light production without autoinducers. V. cholerae BH1578 lux reporter, luminescence, 6 h. activation, % at 18.7 µM. 0.16% of 350,000 active; in the data active = activation mostly above about 9.7%, no sharp cut-off
CCHF vOTU inh-2: CCHFV vOTU protease inhibition, confirmation; inhibition, % at 11.5 µM; shares compounds with CCHF vOTU inh-1; 17% of 1,900 active; Recombinant CCHFV vOTU, Pep-AMC fluorescence
Numbers stand for hits; 0 = inactive; - = not tested or not shown. Rule as the data show it, unless noted: active = inhibition above about 30%; inactive = the rest.

SMILES	ugtP null kill	Mtb hypoxia rep	PfHsp40 yeast	CCHF vOTU inh-1	Sa RN4220 lethal	Vc quorum ag	CCHF vOTU inh-2
O=C(NC(=S)NCc1ccco1)c1cccc(Cl)c1	-	-	0	0	-	0	-
COCCNC(=S)N1C[C@H]2CON(C)[C@H]2C[C@H]1c1ccccc1Br	-	-	-	32.6	-	-	0
O=C1CC(C(=O)Nc2ccc(F)cc2)S/C(=N\N=C\c2ccco2)N1 (stereo not given)	-	-	0	35	-	0	0
O=C1C=C(Nc2ccccc2C(=O)O)c2ccccc2C1=O	0	0	0	71.7	0	0	94.9
COC(=O)NN=Cc1ccc(OC(=O)/C=C/c2ccco2)cc1	0	0	-	-	0	-	-
Cc1cccc[n+]1CCCCCCCCCC[n+]1ccccc1C	0	0	0	0	0	0	-
O=C(Nc1scc(-c2ccc(F)cc2)c1C(=O)O)c1ccco1	0	0	0	31	0	0	0
CCC(C)n1ncn(-c2ccc(N3CCN(c4ccc(O)cc4)CC3)cc2)c1=O (stereo not given)	0	0	0	0	0	0	-
COc1ccc(/C=C/C(=O)NCC(=O)NN=C(C)c2ccc(Cl)cc2)cc1	0	0	-	-	0	-	-
CC1=NN(c2ccc(F)cc2)C(=O)C1C(c1cccc(O)c1)c1c(C)[nH]n(-c2ccc(F)cc2)c1=O (stereo not given)	0	-	0	66	0	0	0
CCCCNC1=CC(=O)C(=O)c2ccccc21	0	0	0	34.7	0	0	67.7
CCn1c(=O)c(C(=O)NCCCc2ccccc2)c(O)c2ccccc21	0	0	0	0	0	0	-
CCCCCCCCN1C(=O)[C@H](CC(=O)NCc2cccs2)C[C@@]2(C(=O)OCC)CCCC=C12	-	-	-	31	-	-	0
O=C(c1ccco1)N1CCN(C(=O)c2ccc(CS(=O)c3ccc(Cl)cc3)o2)CC1 (stereo not given)	0	0	0	39.3	0	0	0
C=CCOC(=O)C1=CC(c2ccccc2)CC(OCc2ccc(CO)cc2)O1 (stereo not given)	0	0	-	-	0	-	-
COc1ccc(NC(=O)Nc2ccc(O)c3ccccc23)cc1	0	0	-	82.1	0	-	0
CC(C)(C)N(Cc1nc(-c2ccccc2)no1)C(=O)c1ccc2c(c1)OCO2	0	0	0	30	0	0	0
CN(Cc1nc(-c2ccccc2)no1)C(=O)c1ccc2c(c1)OCO2	0	0	0	0	0	0	-
CCCCn1c(NS(=O)(=O)c2ccc(C)cc2)c(S(=O)(=O)c2ccccc2)c2nc3ccccc3nc21	-	-	0	89.9	-	0	0
Cc1cc(=O)[nH]c(NN=Cc2c(C)nn(-c3ccccc3Cl)c2Cl)n1	0	0	-	-	0	-	-
Cc1nc2ccccc2cc1C(=O)NN=Cc1ccc([N+](=O)[O-])cc1	0	0	-	-	0	-	-
COc1ccc(-c2cc(-c3c(O)c(OC)c4occc4c3OC)[nH]n2)cc1	0	0	0	0	0	0	-
COc1cc(NC(=O)CC(C)=NNC(=O)c2cccs2)c(OC)cc1Cl	0	0	-	-	0	-	-
ON=Cc1cn(-c2ccccc2)nc1-c1ccccc1	0	0	-	-	0	-	-
O=C1C(Cl)=C(Nc2ccc3cn[nH]c3c2)C(=O)c2ccccc21	0	0	0	86.6	0	0	79.7
SMILES	ugtP null kill	Mtb hypoxia rep	PfHsp40 yeast	CCHF vOTU inh-1	Sa RN4220 lethal	Vc quorum ag	CCHF vOTU inh-2
CC(Nc1cccc2ccccc12)C(=O)N/N=C/c1ccc([N+](=O)[O-])cc1 (stereo not given)	-	-	0	104	-	0	0
C#CCNC(=O)C1=CC(c2csc3ccccc23)C(CCCO)C(OCC)O1 (stereo not given)	0	0	-	-	0	-	-
O=C(c1ccco1)[C@@H]1[C@@H]2C(=O)N(c3ccc(Br)cc3)C(=O)[C@@H]2C2c3ccccc3C=CN21 (stereo not given in full)	0	0	0	93	0	0	84
Cc1ccc2[nH]c3nc(NN=Cc4cccc(O)c4)nnc3c2c1	0	0	-	-	0	-	-
Cc1csc(NC(=O)c2nc(-c3ccccc3)n(-c3ccccc3)n2)n1	0	0	0	0	0	0	-
CC1CCCC(NC(=O)COC(=O)COc2cccc(F)c2)C1C (stereo not given)	0	0	0	41.5	0	0	0
